# Rin1-Abl PPI inh = inhibitors of Rin1-Abl protein binding, primary screen, biochemical, TR-FRET; hit rate 0.4% among 360,000; Tyrosine-protein kinase ABL1 (Homo sapiens) + Ras and Rab interactor 1 (Homo sapiens), …; inhibition, % at 7.35 µM; in the data active means inhibition above about 5%, passing the limit was not always enough
# PAFAH2 inh = PAFAH2 enzyme inhibitors, primary screen, biochemical, fluorescence polarization, human; AID 492956, 2010; inhibition, % at 3.39 µM; recombinant PAFAH2, FP-rhodamine activity probe; hit rate 0.99% among 340,000; Platelet-activating factor acetylhydrolase 2, cytoplasmic (Homo sapiens), Q99487;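 active means inhibition above the mean over all tested compounds plus 3 SD, cut at about 30% in these data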;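 further: inhibitors block probe labeling of enzyme so polarization drops; 0% = enzyme with DMSO and 100% = wells lacking PAFAH2 protein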
# PAFAH1B2 inh = PAFAH1B2 enzyme inhibitors, primary screen, biochemical, fluorescence polarization, human | recombinant PAFAH1B2, FP-rhodamine activity probe | Platelet-activating factor acetylhydrolase IB subunit alpha2 (Homo sapiens), P68402 | inhibition, % at 3.39 µM | hit rate 1.2% among 340,000;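 active means inhibition above the mean of all tested compounds plus 3 SD, cut at about 24% in these data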;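 further: 0% = enzyme with DMSO and 100% = wells lacking PAFAH1B2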
# PAFAH1B3 inh = PAFAH1B3 enzyme inhibitors, primary screen, biochemical, fluorescence polarization, human. Platelet-activating factor acetylhydrolase IB subunit alpha1 (Homo sapiens), Q15102. recombinant PAFAH1B3, FP-rhodamine probe. inhibition, % at 3.39 µM. hit rate 0.28% among 340,000. AID 492972, 2010;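 active means inhibition above the screen-wide average of all tested compounds plus 3 SD, cut at about 25% in these data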;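 further: 0% = enzyme with DMSO only and 100% = wells lacking PAFAH1B3 protein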
# pPAFAH inh = pPAFAH enzyme inhibitors, primary screen, biochemical, fluorescence polarization, human; AID 463082, 2010; recombinant pPAFAH, FP-rhodamine probe fluorescence polarization; hit rate 1.5% among 330,000; inhibition, % at 3.39 µM; Platelet-activating factor acetylhydrolase (Homo sapiens), Q13093;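 active means inhibition above the mean inhibition across the screen plus 3 SD, cut at about 25% in these data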;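 further: inhibitors block binding of the rhodamine activity-based probe so polarization drops; 0% = enzyme with DMSO and 100% = wells lacking pPAFAH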
# E coli Lon inh = inhibitors of E. coli Lon protease, primary screen, biochemical, fluorescence polarization. hit rate 0.42% among 360,000. P0A9M0. inhibition, % at 7.94 µM. purified E. coli Lon protease; in the data active means inhibition above about 13%, passing the limit was not always enough;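 further: 0% = enzyme with probe and DMSO and 100% = no enzyme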
# Target sequence (P0A9M0 whole entry, looked up): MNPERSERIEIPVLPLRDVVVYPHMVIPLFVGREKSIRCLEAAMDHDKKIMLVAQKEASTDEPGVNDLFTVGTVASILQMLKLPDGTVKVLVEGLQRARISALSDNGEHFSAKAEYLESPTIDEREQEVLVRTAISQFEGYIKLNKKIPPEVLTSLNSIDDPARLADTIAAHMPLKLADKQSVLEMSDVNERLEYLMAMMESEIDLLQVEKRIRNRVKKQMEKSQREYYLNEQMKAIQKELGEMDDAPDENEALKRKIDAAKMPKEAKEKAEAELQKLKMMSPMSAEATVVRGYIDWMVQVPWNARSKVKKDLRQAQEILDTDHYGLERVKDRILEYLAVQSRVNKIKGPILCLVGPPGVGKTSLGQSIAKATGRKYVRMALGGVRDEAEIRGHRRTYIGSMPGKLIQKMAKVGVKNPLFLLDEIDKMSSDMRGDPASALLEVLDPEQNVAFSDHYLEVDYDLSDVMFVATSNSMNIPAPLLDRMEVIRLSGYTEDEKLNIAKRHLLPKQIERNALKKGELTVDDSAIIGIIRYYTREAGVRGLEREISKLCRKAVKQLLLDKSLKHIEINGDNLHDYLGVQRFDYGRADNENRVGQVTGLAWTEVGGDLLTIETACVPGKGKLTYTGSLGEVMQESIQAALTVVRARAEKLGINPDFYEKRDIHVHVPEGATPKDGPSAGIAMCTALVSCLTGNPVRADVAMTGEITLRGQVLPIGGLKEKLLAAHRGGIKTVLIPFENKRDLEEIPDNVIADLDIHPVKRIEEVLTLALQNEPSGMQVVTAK
# PAFAH2 confirm = PAFAH2 enzyme inhibitors, confirmation, biochemical, fluorescence polarization, human | recombinant PAFAH2, FP-rhodamine activity probe | AID 493030, 2011 | inhibition, % at 3.39 µM | hit rate 65% among 2,300 | shares compounds with PAFAH2 inh;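 active means mean inhibition over three repeats above a set limit taken from the earlier primary screen, cut at about 30% in these data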;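 further: inhibitor blocks binding of rhodamine activity probe so polarization falls; 0% = enzyme with DMSO and 100% = wells lacking PAFAH2 protein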
# PAFAH1B3 conf FP = PAFAH1B3 enzyme inhibitors, confirmation, biochemical, fluorescence polarization, human. shares compounds with PAFAH1B3 inh. recombinant PAFAH1B3, FP-Rh activity-based probe. inhibition, % at 3.39 µM. hit rate 30% among 390;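 active means average inhibition over triplicate runs above the hit cutoff set in the earlier primary screen, cut at about 25% in these data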;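 further: 0% = enzyme with DMSO and 100% = wells lacking PAFAH1B3 protein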
# Rin1-Abl confirm = Rin1-Abl binding inhibitor retest, confirmation, biochemical, TR-FRET. hit rate 49% among 1,300. shares compounds with Rin1-Abl PPI inh. purified proteins. inhibition, % at 7.35 µM. AID 602124, 2011
# GFP quencher = GFP fluorescence inhibitors and quenchers, artefact control for Rin1-Abl interaction inhibitor project, biochemical | AID 602125, 2011 | inhibitors/quenchers counterscreen | hit rate 8.5% among 1,300 | shares compounds with Rin1-Abl PPI inh | inhibition, % at 6.75 µM;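 further: ABL1-eGFP fusion protein alone without its partner RIN1-SBP; 0% = protein with vehicle and 100% = wells lacking protein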
# GFP quench DR = GFP fluorescence inhibitors and quenchers, dose response, artefact control for Rin1-Abl interaction inhibitor project, biochemical; GFP fluorescence interference/quenching counterscreen; 230 tested, under 10 active; shares compounds with Rin1-Abl PPI inh; IC50, µM; AID 602182, 2012; call rule not given here;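 further: ABL1-eGFP fusion protein alone without its RIN1 binding partner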
# eLon confirm = E. coli Lon protease inhibitor retest, confirmation, biochemical, fluorescence polarization | shares compounds with E coli Lon inh | inhibition, % at 7.94 µM | purified E. coli Lon | hit rate 31% among 1,400; in the data active means inhibition above about 16%;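 further: 0% = enzyme with probe and DMSO and 100% = no enzyme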
# Numbers without * were called inactive; . = not tested or not shown. A selection: hits, their analogues and other compounds. The true share with any hit is near 3.1%. Unless noted, no stated cut-off is given here; in the data, active means inhibition above about 6.5%; inactive means the rest.
SMILES,Rin1-Abl PPI inh,PAFAH2 inh,PAFAH1B2 inh,PAFAH1B3 inh,pPAFAH inh,E coli Lon inh,PAFAH2 confirm,others
COc1ccc(C(=O)c2ccsc2N)cc1,0.6,29.9*,11.4,8.6,15.6,90.2*,-0.4,eLon confirm=5.8
O=c1[nH]c(Nc2ccc(F)cc2)cc2ccccc12,0.8,6.0,10.3,56.3*,11.2,-10.0,.,PAFAH1B3 conf FP=20.0
COc1ccc(C(=O)O/N=C(/C)c2cccs2)cc1,-2.9,64.2*,1.9,5.3,20.3,-2.4,55.0*,
CC1CCCCC1NC(=O)CCNS(=O)(=O)c1ccc(Cl)cc1 (configuration not stated),-2.0,7.5,12.9,6.1,4.0,2.3,.,
NCCC(=O)N1c2ccccc2Sc2ccccc21,-3.2,-4.9,-5.6,6.0,5.1,4.7,.,
COc1ccc(NC(=O)COC(=O)c2ccc(N3CCCC3=O)cc2)cc1,0.3,83.5*,1.7,-0.5,0.8,-11.4,67.0*,
O=C(COC(=O)/C=C/c1ccccc1)Nc1cccc(Oc2ccccc2)c1,-1.1,35.8*,-17.1,-2.8,-6.2,-5.1,31.7*,
Clc1ccc(CSc2nnc(-c3ccccn3)n2Cc2cccs2)cc1Cl,-0.9,.,.,.,.,3.3,.,
O=C(NCCc1ccc(Cl)cc1)C1CC(=O)N(C2CCCC2)C1 (configuration not stated),15.3*,103.8*,13.4,2.6,0.6,-1.0,-4.2,Rin1-Abl confirm=-1.5;GFP quencher=1.6
O=C(c1ccc(Oc2ccc([N+](=O)[O-])cc2Cl)cc1)N1CCCC1,4.2,40.4*,2.1,-3.2,14.0,-7.2,30.0*,
COCC1CCN(Cc2cn[nH]c2-c2ccc(OC)c(F)c2)C1 (configuration not stated),-0.8,-0.7,6.2,3.2,-11.4,1.6,.,
CCCn1c(C)cc(/C=C(\C#N)C(=O)OCC(=O)Nc2cccc(S(N)(=O)=O)c2)c1C,0.5,33.7*,-1.8,-3.4,8.1,-11.1,26.4,
C=CCN1CCC(=O)C(C(=O)OCC)=C1C(=O)OCC,0.9,-10.3,1.8,7.3,.,11.5,.,
O=C1/C(=C/c2cccs2)SC(=S)N1CCC(=O)N1CCCCC1CCO (configuration not stated),-2.8,0.0,-2.4,3.5,11.5,-13.9,.,
O=C(CNC(=O)c1ccco1)NCC(=O)OCC(=O)c1ccc(Cl)c([N+](=O)[O-])c1,-8.7,1.4,6.0,-8.7,4.0,12.8,.,
COc1cc(C2Nc3cccc4cccc(c34)N2)cc(OC)c1O,4.8,22.6,13.3,34.8*,6.5,-5.8,.,PAFAH1B3 conf FP=10.8
COCC(=O)c1[nH]c2ccccc2c1C,1.2,1.7,-1.5,6.0,1.1,-0.3,.,
O=C(O)CCCN1C(=O)/C(=C\c2ccco2)SC1=S,2.0,10.2,-1.1,6.4,.,-3.5,.,
O=c1oc(-c2ccc([N+](=O)[O-])cc2)nc2ccc(O)cc12,16.9*,85.0*,6.9,11.0,5.3,-1.9,67.0*,Rin1-Abl confirm=-7.3;GFP quencher=0.1
Cc1cc2cc(CNC(=O)c3ccc(Br)o3)ccc2n1C,6.4,1.9,1.6,-0.5,11.7,4.1,.,
C=CCN(C)NC(=S)Nc1ccccc1,0.8,2.7,-2.2,41.5*,-2.4,0.7,.,PAFAH1B3 conf FP=14.0
CCOc1ccc(C2C(C#N)=C(N)Oc3nc[nH]c(=O)c32)cc1OC (configuration not stated),-0.7,-0.2,0.8,-3.0,0.0,-1.0,.,
O=C(c1ccc(Br)cc1)N1CCC2(CC1)NCCc1[nH]cnc12,-0.6,-3.0,3.7,1.7,2.6,0.4,.,
O=C(Nc1ccc(C(=O)c2ccc(C(=O)O)c(C(=O)O)c2)cc1)c1ccccc1,1.0,2.6,0.7,-0.8,-4.1,7.6,.,
CNc1nc(-c2ccc([N+](=O)[O-])cc2)cs1,-5.0,0.5,-2.9,-3.2,0.4,-3.7,.,
SMILES,Rin1-Abl PPI inh,PAFAH2 inh,PAFAH1B2 inh,PAFAH1B3 inh,pPAFAH inh,E coli Lon inh,PAFAH2 confirm,others
O=C1c2ccc([N+](=O)[O-])cc2C(=O)N1c1ccc(Cl)cn1,0.7,3.5,-0.2,2.8,-3.4,-13.4,.,
O=C(Nc1ccc(O)cc1C(=O)O)c1cccc(Br)c1,15.6*,37.6*,5.1,9.1,-0.5,-0.4,20.9,Rin1-Abl confirm=23.5*;GFP quencher=-1.4;GFP quench DR=>67.5
N#Cc1ccccc1NC(=O)C1CCCO1 (configuration not stated),3.6,.,.,.,.,7.9,.,
COc1cc(C=c2c3ccccc3n3c2cc(-c2ccccc2)[n+]3C)cc(OC)c1OC,14.3*,55.2*,-7.2,24.9,.,-17.2,19.6,Rin1-Abl confirm=-4.2;GFP quencher=3.1
CC(=O)c1sc(C(C)(C)C)cc1NC(=O)/C=C/C(=O)O,0.2,11.6,5.8,43.6*,0.0,9.1,.,PAFAH1B3 conf FP=35.1*
CCc1ccc(S(=O)(=O)Nc2cc(SCC(=O)O)c(O)c3ccccc23)cc1,6.9,21.8,18.1,27.8*,9.2,8.0,.,PAFAH1B3 conf FP=10.2
COc1ccccc1NS(=O)(=O)c1cccc(C(=O)NCC(c2ccc(F)cc2)N2CCOCC2)c1 (configuration not stated),1.3,-1.8,2.2,32.5*,5.9,-1.4,.,PAFAH1B3 conf FP=8.6
CC(C(=O)N1CCc2ccccc21)N1CCN(S(=O)(=O)c2ccc3c(c2)OCCCO3)CC1 (configuration not stated),1.7,-1.6,-3.5,5.8,.,9.9,.,
C#CCN1Cc2ccccc2Oc2cc(Br)ccc2S1(=O)=O,-1.8,-5.1,2.4,4.5,9.0,0.0,.,
O=C(O)c1cccc(CN2C(=O)c3ccccc3C2=O)c1,0.9,10.1,0.2,0.5,-0.9,5.1,.,
CCCCC1Cc2[nH][nH]c(=O)c2C(c2ccc(F)cc2)O1 (configuration not stated),.,.,.,.,.,0.1,.,
